# Source: PubChem BioAssay (several laboratories)
# The list is not random: actives were taken first. Their share in the collection is about 3%.
# EWS-Fli inh: inhibitors of EWS/Fli oncoprotein transcriptional activity; A673 NR0B1-luciferase reporter, viability-normalised; inhibition, % at 12.6 µM; 0.67% of 350,000 active;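 active = mean inhibition of at least 50% after viability correction, with every replicate also passing that limit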;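 note: firefly luciferase signal divided by Alamar Blue viability fluorescence both relative to DMSO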
# Peg3 prom inh: reduces Peg3 promoter-driven luciferase expression in HeLa | 1.7% of 360,000 active | inhibition, % at 20 µM | HeLa PEG-Prom luciferase reporter, luminescence, overnight;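 active = inhibition of at least 50% at 20 µM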
# ABHD5-PLIN5 inh: inhibitors of human ABHD5-perilipin-5 interaction. Q00G26+Q8WTS1. Split G. princeps luciferase complementation, luminescence, 4 h. inhibition, % at 4 µM. 0.78% of 360,000 active. AID 602281;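 active = inhibition above the mean inhibition across every tested compound plus 3 SD, cut at about 22% in these data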;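 note: 0% = DMSO only wells and the 100% control is not disclosed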
# Target sequence (Q00G26 whole entry, looked up): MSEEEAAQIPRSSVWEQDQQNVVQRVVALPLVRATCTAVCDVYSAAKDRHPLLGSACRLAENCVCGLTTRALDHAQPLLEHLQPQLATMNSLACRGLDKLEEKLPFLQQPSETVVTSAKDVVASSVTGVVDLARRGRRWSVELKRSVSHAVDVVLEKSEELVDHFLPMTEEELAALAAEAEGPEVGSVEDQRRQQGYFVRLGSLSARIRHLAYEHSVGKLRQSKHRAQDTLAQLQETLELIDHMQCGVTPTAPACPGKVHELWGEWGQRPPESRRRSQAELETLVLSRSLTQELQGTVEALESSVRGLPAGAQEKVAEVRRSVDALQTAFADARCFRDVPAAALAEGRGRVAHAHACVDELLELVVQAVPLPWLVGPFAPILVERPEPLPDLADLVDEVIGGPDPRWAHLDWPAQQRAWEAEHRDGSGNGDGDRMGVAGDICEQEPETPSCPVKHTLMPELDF
# Target sequence (Q8WTS1 whole entry, looked up): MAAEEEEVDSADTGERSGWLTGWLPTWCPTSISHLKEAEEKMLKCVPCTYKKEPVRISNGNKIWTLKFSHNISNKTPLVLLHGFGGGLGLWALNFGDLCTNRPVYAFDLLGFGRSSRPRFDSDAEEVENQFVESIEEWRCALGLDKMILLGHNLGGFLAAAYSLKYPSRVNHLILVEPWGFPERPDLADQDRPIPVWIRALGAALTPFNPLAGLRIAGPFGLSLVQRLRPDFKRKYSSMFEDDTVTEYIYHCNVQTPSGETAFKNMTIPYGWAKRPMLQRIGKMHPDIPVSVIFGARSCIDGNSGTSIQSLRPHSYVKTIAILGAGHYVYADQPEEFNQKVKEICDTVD
# Shn3 inh set2: reduces Shn3 3'UTR luciferase signal in osteoblasts | 0.52% of 360,000 active | inhibition, % at 12.5 µM | Clone20 osteoblast Shn3 3'UTR firefly luciferase, 24 h;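 active = mean inhibition of at least 75% with every replicate also reaching 75%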;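 note: 0% = median of neutral control wells and 100% = pilot-screen positive control compound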
# TRPM1 prom inh: MITF TRPM1 promoter inhibition in SK-MEL-5 cells | 0.83% of 330,000 active | inhibition, % at 12.5 µM | SK-MEL-5 TRPM1 promoter luciferase, 24 h | AID 488899;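 active = mean inhibition across replicates of 60% or more, whatever share of single replicates reaches that level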
# PAX8 inh HTS: PAX8 transcriptional activity inhibition | RMG-I TPO-luciferase reporter, SteadyGlo, 24 h | inhibition, % at 12.6 µM | 1.2% of 360,000 active;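 active = mean replicate inhibition at least 60% with every replicate also reaching 60%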;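 note: luciferase light reporting Pax8 driven TPO promoter activity; plate controls were median of neutral control wells for no effect and mitoxantrone controls for full effect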
# * = called active by the depositor; / = no result given.
SMILES,EWS-Fli inh,Peg3 prom inh,ABHD5-PLIN5 inh,Shn3 inh set2,TRPM1 prom inh,PAX8 inh HTS
C[C@@H]1CN([C@@H](C)CO)C(=O)c2cccc(NC(=O)Nc3ccccc3)c2O[C@H]1CN(C)CC1CC1,-1.0,/,/,/,/,-11.7
O=C(C[C@@H]1C[C@H]2c3cc(NS(=O)(=O)c4ccc(F)cc4)ccc3O[C@H]2[C@H](CO)O1)NCc1cc(F)ccc1F,14.0,/,/,/,/,/
NC(=S)N/N=C/c1c(O)ccc2ccccc12,8.7,29.2,16.9,30.1,24.1,10.3
COCCN(C(=O)Cc1cccs1)C(C(=O)NCc1ccc(OC)cc1)c1ccc(C)cc1 (stereo not given),/,9.8,-1.1,-2.3,-11.4,/
NS(=O)(=O)c1ccc(CCNCc2ccccc2OCc2ccc(Cl)cc2)cc1,36.6,86.8*,10.6,60.8,2.6,10.4
CN1C(=O)c2cc(NC(=O)C3CCOCC3)ccc2OC[C@H]2O[C@@H](CC(=O)O)CC[C@H]21,-0.4,/,/,/,/,10.6
O=C(C[C@H]1C=C[C@@H](NC(=O)Nc2ccc(F)cc2)[C@H](CO)O1)NCc1ccccn1,-1.1,/,/,/,/,9.1
C[C@@H]1CN([C@H](C)CO)C(=O)c2c(c3ccccc3n2C)-c2ccccc2CO[C@H]1CN(C)C(=O)Nc1cccc(C(F)(F)F)c1,8.3,/,/,/,/,78.9*
C[C@@H]1CN([C@@H](C)CO)C(=O)c2c(c3ccccc3n2C)-c2ccccc2CO[C@@H]1CN(C)Cc1cccc(C(F)(F)F)c1,2.0,/,/,/,/,55.8
CC(=O)N(C)C[C@@H]1Oc2cc(C#CC3CC3)ccc2S(=O)(=O)N([C@H](C)CO)C[C@H]1C,-0.6,/,/,/,/,/
Cc1ccc(C)c(Oc2ncnc(N)c2[N+](=O)[O-])c1,4.6,1.3,-2.3,-3.2,7.2,6.9
O=C(Nc1ccc(S(=O)(=O)N2CCCCCC2)cc1)c1[nH]ncc1[N+](=O)[O-],/,-20.7,4.6,3.4,70.2*,15.7
COc1ccc(CN(C)C[C@H]2OCCCC[C@H](C)Oc3ccc(NC(=O)Nc4ccc(F)cc4)cc3C(=O)N([C@H](C)CO)C[C@H]2C)cc1,-5.1,/,/,/,/,14.7
C[C@@H]1CN([C@@H](C)CO)C(=O)Cc2cc(NS(=O)(=O)c3ccc(Cl)cc3)ccc2O[C@H]1CN(C)Cc1ccc(Cl)c(Cl)c1,30.7,/,/,/,/,85.7*
Cc1cc(CN2CCOCC2)c(O)c(C2(C)CCCCC2)c1,/,15.8,-5.6,86.5*,-6.7,/
CO[C@@H]1CN(C)C(=O)c2cc(NS(=O)(=O)CC(F)(F)F)ccc2OC[C@H](C)N(CC2CCCCC2)C[C@H]1C,6.2,/,/,/,/,-1.7
COc1nc(N/N=C/c2ccc(-c3ccccc3[N+](=O)[O-])o2)nc(N2CCOCC2)n1,-3.0,-69.5,-15.4,-16.3,-8.3,4.4
COc1cccc(NC(=O)N2CC(=O)N3[C@H](CO)[C@@H](c4ccc(C#CC5CCCC5)cc4)[C@H]3C2)c1,/,/,/,/,/,5.7
N=c1n(CC(=O)c2ccc(Br)cc2)c2ccccc2n1Cc1ccccc1,-3.1,98.8*,-5.6,35.5,90.3*,-24.1
C=CCNc1nc2cc(-c3ccccc3C)sc2c(=O)n1C,63.1*,-46.8,2.5,-46.3,/,-9.9
Cc1onc(C(=O)Nc2ccc(OC(F)(F)F)cc2)c1[N+](=O)[O-],/,-43.9,-6.9,-0.5,-62.6,/
O=C(CN1CCCCC1)NC(=O)NC1CCCC1,-11.8,-24.1,4.3,-6.3,-12.7,-45.0
COc1ccc(C(C)=O)cc1CC(=O)NC1CCCCCC1,-6.8,6.1,-4.2,10.1,8.7,-25.4
COc1ccc(NC(=O)N[C@H]2C=C[C@H](CC(=O)NC3CCC3)O[C@@H]2CO)cc1,6.5,/,/,/,/,3.1
O=C(N/N=C/c1ccccn1)c1cc([N+](=O)[O-])cc([N+](=O)[O-])c1,6.9,12.2,2.9,-4.9,67.4*,10.6
SMILES,EWS-Fli inh,Peg3 prom inh,ABHD5-PLIN5 inh,Shn3 inh set2,TRPM1 prom inh,PAX8 inh HTS
COc1cc2nc(N3CCN(C(=O)c4ccco4)CC3)nc(N)c2cc1OC,20.8,56.2*,-5.2,10.1,53.0,18.7
N#C[C@@H]1[C@H](c2ccccc2-c2cccc(F)c2)[C@H](CO)N1C(=O)C1CCC1,5.5,/,/,/,/,-15.6
Cn1c(CCN2CCN(c3ccccn3)CC2)nc2cc(NC(=O)COc3ccc(Cl)cc3)ccc21,/,52.2*,10.7,59.1,58.2,66.8*
Cc1cc(C)c(NC(=O)c2cccc3c2C(=O)N(C2CCCCC2)C3)c(C)c1,/,55.9*,0.0,44.0,13.2,/
NNC(=O)c1cc2ccccc2cc1O,/,38.7,-0.9,50.4,76.3*,2.8
CC1CCC/C(=C\c2ccc(O)cc2)C1=O (stereo not given),-2.5,-36.5,-2.2,-42.4,-37.0,-2.5
C[C@@H]1CN([C@H](C)CO)C(=O)c2cc(NS(=O)(=O)c3ccc(F)cc3)ccc2O[C@@H](C)CCCCO[C@H]1CN(C)Cc1ccccc1,5.1,/,/,/,/,76.5*
C[C@H]1CN([C@@H](C)CO)C(=O)c2c(c3ccccc3n2C)-c2ccccc2CO[C@@H]1CN(C)Cc1cccc(C(F)(F)F)c1,3.0,/,/,/,/,81.7*
COc1ccc(C(=O)c2ccc(Cl)c([N+](=O)[O-])c2)cc1,48.3,19.2,0.4,23.6,64.0*,107.7*
CCc1ccc(OCC(O)CN2CCC(CN3C(=O)c4cccc5cccc(c45)C3=O)CC2)cc1 (stereo not given),/,108.6*,11.2,63.7,57.2,-73.7
O=C(Nc1ccc(Cl)cc1)NC1CCCC1Cc1ccco1 (stereo not given),/,-25.2,49.3*,-15.5,-8.0,/
CC(C)C[C@H]1CN([C@@H](CC(C)C)CN2CCC[C@@H]2CN2C(=S)NC[C@@H]2Cc2ccc(O)cc2)C(=S)N1CC1CCCCC1,21.7,94.6*,-0.9,4.8,/,7.7
Cc1cc(C)c2nc(N3CCC(C(=O)NCCCN4CC(C)CC(C)C4)CC3)sc2c1 (stereo not given),19.1,104.2*,13.8,-41.2,83.2*,-80.8
CCCn1c(NC(=O)c2ccc(Cl)c(S(=O)(=O)N3CCCC3)c2)nc2ccccc21,/,53.4*,-0.8,90.7*,33.4,45.9
c1ccc2c(C[C@@H]3CNCCN3CC3CCCCC3)cccc2c1,1.0,93.6*,1.1,26.8,-7.3,-6.9
C[C@H](CO)N1C[C@H](C)[C@H](CN(C)C(=O)Cc2ccccc2)OCc2ccccc2-c2c(n(C)c3ccccc23)C1=O,-2.6,/,/,/,/,8.9
COC(=O)N1C(=O)[C@@](c2ccccc2)(C2CCCCC2)N1C(=O)OC,-0.1,83.7*,6.1,21.9,20.6,6.9
CNC[C@H](CC1CCCCC1)NC[C@H](CO)NCC1(c2ccccc2)CC1,8.6,-19.2,2.9,1.2,65.8*,13.1
O=C(CCl)c1ccc2c(c1)CCN2C(=O)C1CCCCC1,-9.7,104.9*,3.0,9.3,17.6,-3.6
